HTT ATP protect: protects HTT-Q103 PC12 cells, measured by ATP; PC12 HTT-Q103 induced, cytoprotection, ATP luminescence, 40 h; Potency, µM (doses to about 56.4 µM), for inactives: cytoprotection (ATP increase), hits mostly activators; 0.14% of 230,000 active; AID 1471; active means well fitted curve in the direction sought with a large enough effect; inconclusive means small, poorly fitted or top-dose-only effect, or another doubt; inactive means no such curve, though single readings can be large; an effect the other way counts as inactive or inconclusive; further: % of control where 0% means no effect; nearly all actives have a fitted effect of over 45% in size
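Stable PC12 Q103-GFP cells in serum-supplemented, phenol red-free DMEM; induction by tebufenozide at 100 nM final; compound dose series; cell viability quantified luminescently from ATP.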
JMJD2E inh: inhibitors of human JMJD2E histone demethylase | JMJD2E catalytic domain, FDH-coupled NADH fluorescence (FDH is formaldehyde dehydrogenase) | Potency, µM (titrated, usually from 57.1 µM), inactives show top-dose activity change, negative = inhibition, actives largely listed as inhibitors | 1.6% of 230,000 active;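 further: 0% = wells with enzyme and -100% = buffer wells without enzyme; nearly all actives have a fitted effect of over 50% in size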
Target sequence (B2RXH2 1-337 limits assumed): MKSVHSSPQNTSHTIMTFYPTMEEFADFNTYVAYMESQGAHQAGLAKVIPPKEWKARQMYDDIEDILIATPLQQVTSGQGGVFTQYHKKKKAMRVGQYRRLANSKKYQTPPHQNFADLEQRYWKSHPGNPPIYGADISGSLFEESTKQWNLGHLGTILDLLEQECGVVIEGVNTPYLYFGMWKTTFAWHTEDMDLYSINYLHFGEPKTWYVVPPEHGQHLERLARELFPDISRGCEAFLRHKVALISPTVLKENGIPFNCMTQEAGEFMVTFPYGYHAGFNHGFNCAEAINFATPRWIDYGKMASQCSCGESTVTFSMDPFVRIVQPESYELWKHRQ
LMNA splice mod: modulators of lamin A splicing. HeLa LMNA splicing GFP/RFP minigene ratio, 48 h. Potency, µM (doses to about 46.1 µM), for inactives: at the top dose ratio change, negative = inhibition, most hits filed as inhibitors. 0.01% of 200,000 active. AID 1487; active means well fitted inhibition curve with a large enough effect in the signal ratio, with a control signal flat, not every such curve was filed as active; inconclusive means small, poorly fitted or top-dose-only effect, or effect the other way, or a change in a side signal; the % refers to the signal ratio; further: on the % scale 0 is the no-effect control and ±100 the full control effect
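Read-out is the ratio of GFP to DsRed2 object intensity, acquired by 488 nm laser-scanning cytometry on HeLa lamin A-EGFP minigene reporter cells. Compound incubation 48 hrs at 37 °C in Opti-MEM with 2% FBS; DMSO 0.5% final.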
ALDH1A1 block: inhibitors of human aldehyde dehydrogenase 1A1; P00352; Purified ALDH1A1, NADH fluorescence, propionaldehyde substrate; Potency, µM (highest dose often 75.3 µM), inactives show at the top dose activity, negative = inhibition, usual class: inhibitors; 7.3% of 220,000 active; AID 1030;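 further: plate controls were no enzyme wells and a reference inhibitor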
HTT aggregate: mutant huntingtin aggregation inhibition | PC12 HttQ103-GFP aggregates, Acumen cytometry, 40 h | Potency, µM (series often up to 46.1 µM), for the others: at the highest dose activity change, negative = inhibition, hits mostly inhibitors | 1.1% of 220,000 active | AID 1688; active means well fitted curve in the direction sought with a large enough effect; inconclusive means small, poorly fitted or top-dose-only effect, or another doubt; inactive means no such curve, though single readings can be large; an effect the other way counts as inactive or inconclusive; further: on the % scale 0 is the no-effect control and ±100 the full control effect; nearly all actives have a fitted effect of over 60% in size
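Ecdysone-promoter PC12 model expressing HTT exon 1 Q103 fused to GFP, induced by tebufenozide at 100 nM final. Compounds titrated; aggregates sized 1–25 µm scored on a 488 nm laser cytometer.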
HPGD inh: inhibitors of human 15-hydroxyprostaglandin dehydrogenase (HPGD); Potency, µM, without a hit: at the highest dose activity change, negative = inhibition, most hits filed as inhibitors; 4.3% of 150,000 active; P15428; purified HPGD, NADH fluorescence kinetic, PGE2 substrate; further: on the % scale 0 is the no-effect control and ±100 the full control effect
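20 nM HPGD preincubated 15 min at room temperature with compound in 50 mM Tris-HCl pH 8, 0.01% Tween 20. Started with 1 mM NAD+ and 30 uM prostaglandin E2; NADH fluorescence (360/450 nm) read 5 times over 30-s intervals, last minus first.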
* marks the source's active call; other numbers are inactive results; ? = inconclusive; / = not tested or not shown; [ ] = dose if it differs, or a comment. Rows were chosen to be rich in hits. Some 9.2% of all compounds tested hit in one or more screens of this group. Unless noted, the call rests on the fitted dose curve; in most records, active means well fitted inhibition curve with a large enough effect (not every such curve was filed as active); inconclusive means small, poorly fitted or top-dose-only effect, or another doubt; inactive means no such curve, though single readings can be large or run the other way. Potency means the concentration at half of the fitted maximal effect.

SMILES | HTT ATP protect | JMJD2E inh | LMNA splice mod | ALDH1A1 block | HTT aggregate | HPGD inh
COc1ccc(/C=C2\SC(=S)N(CC3CCCO3)C2=O)cc1 (configuration not stated) | 17%[10 µM] | -5% | / | / | 1%[9.22 µM] | /
CC(=O)/C=C/n1c(=S)oc2ccccc21 | -96%[10 µM] | 3% | ? | 7.9µM* | 7.1µM* | -21%
Cc1ccccc1OCC(=O)O/N=C(\N)Cc1cccs1 | -23% | ? | 7%[0.0737 µM] | 7.1µM* | 6% | -15%
S=C=Nc1cccc(NC(=S)NCCCCNC(=S)Nc2cccc(N=C=S)c2)c1 | 1% | 2% | / | ? | / | -12%
O=C(CCNS(=O)(=O)c1ccc2c(c1)CCN2C(=O)C1CC1)N1CCN(c2cccc(Cl)c2)CC1 | / | / | 8%[46 µM] | / | / | /
CC(C)(C)NC(=O)C(c1ccncc1)N(C(=O)Cn1nnc(-c2ccc(F)cc2)n1)c1ccc(F)cc1 (configuration not stated) | ? | 3% | 10%[46 µM] | 0% | -12%[9.22 µM] | /
CC(C)C[C@@H](N)C(=O)O | -8% | / | ? | 7% | -3% | /
CCOC(=O)c1c(NC(=O)c2noc3c2CCCC3)sc(C)c1C | 4% | -10% | -1% | 22µM* | -12% | ?
O=C(Cc1ccc(Cl)cc1Cl)Nc1cccc(S(=O)(=O)Nc2ccccc2F)c1 | 21%[10 µM] | -12% | ? | 3.5µM* | 7% | 3.5µM*
COc1ccc(C)cc1NC(=O)C1CCC(CNc2c(N3CCOCC3)c(=O)c2=O)CC1 (configuration not stated) | -6% | -13% | -12% | 4% | -5% | -15%
Cc1ccc(NC(=S)c2nc3ccccc3[nH]2)c(C)c1 | -24%[10 µM] | ? | 4% | ? | ? | 32µM*
Cc1ccc(C(O)C2=CCCC2=O)cc1 (configuration not stated) | -3% | -7% | / | -6% | / | -4%
Cc1ccccc1CNC(=O)Cc1cccs1 | -81% | 3% | / | 5% | 14% | /
CNc1ccc(Br)cc(C(=O)/C=C/c2ccc3c(c2)OCO3)c1=O | -37% | ? | ? | 6.3µM* | 2% | 16µM*
CCCc1nc2c(nnn2Cc2ccccc2F)c(=O)[nH]1 | -2% | 3% | -2% | -51% | 8% | 28µM*
Cc1ccc(SCCNS(=O)(=O)c2ccc3c(c2)OCCO3)cc1 | 9% | -10% | ? | 1.4µM* | -26% | -10%
Cn1cccc1Cc1nnc(SCC(=O)NC2CCCCC2)n1-c1ccc(F)cc1 | -11% | ? | 3% | 20µM* | 31% | -8%
CCCCC[C@H](O)c1cccc(OCc2ccc3ccccc3n2)c1 | 8%[1.9 µM] | / | / | / | / | /
C=CC#CC[N+]1(CC#Cc2ccccc2)CCOCC1 | / | 1% | 6% | ? | -18% | 25µM*
COc1cccc(C(c2c(C)[nH]n(-c3ccccc3)c2=O)c2c(C)[nH]n(-c3ccccc3)c2=O)c1OC | 0%[10 µM] | ? | -14% | 3.5µM* | 7% | 22µM*
CCOc1cc(S(=O)(=O)N2CCCCC2)ccc1Cl | -20%[10 µM] | -6% | 9% | 22µM* | 7% | -13%
CCC(C(=O)Nc1sc(C(N)=O)c(C)c1C(=O)OC)c1ccccc1 (configuration not stated) | -59% | -4% | / | 13µM* | -7% | /
COc1ccccc1CN1CCC2(CC1)CCN(C(=O)c1cc(C(F)(F)F)cc(C(F)(F)F)c1)CC2 | -17% | / | / | 5% | / | -13%
Cc1ccc(Cl)cc1N1CCN(C(=O)c2noc3c2CCCC3)CC1 | / | / | -9%[46 µM] | / | / | /
Cc1ccc(S(=O)(=O)NCc2nc3cccnc3n2Cc2ccccc2Cl)c(C)c1 | / | / | 13%[46 µM] | / | / | /
Cn1c(NCc2ccccc2)nc2c1c(=O)n(Cc1ccccc1)c(=O)n2C | -18%[10 µM] | 6% | -17% | ? | -10% | -27%
COc1cccc(CNC(=O)c2c(C)oc3ncnc(N4CCOCC4)c23)c1 | / | / | 6%[46 µM] | / | / | /
COC(=O)c1cc(=O)n(Cc2ccc(F)cc2)c(=Nc2ccccc2)s1 | -23%[10 µM] | -17% | / | / | -19%[9.22 µM] | /
COc1ccccc1C(OC(=O)c1cccs1)C(=O)NCc1ccco1 (configuration not stated) | -18% | -8% | -5% | 25µM* | 21% | -25%

From PubChem
